Out of some 200,000 compounds screened, about 860 (0.43%) were called active. The call rests on the fitted dose curve; in most records, active means well fitted inhibition curve with a large enough effect; inconclusive means small, poorly fitted or top-dose-only effect; inactive means flat fitted curve, though single readings scatter. Many of the other results were omitted from the sample, so actives are more common in it than they were. Some compounds were tested as several samples or in several runs, with calls that do not always agree.
The compounds below were run against Cruzipain (Trypanosoma cruzi) (UniProt P25779) (assay: qHTS Assay for Promiscuous and Specific Inhibitors of Cruzain (with detergent)). Settings: purified cruzain, Z-FR-AMC fluorescence, 0.01% Triton.
Sequence of Cruzipain (Trypanosoma cruzi) (P25779 123-467 limits assumed): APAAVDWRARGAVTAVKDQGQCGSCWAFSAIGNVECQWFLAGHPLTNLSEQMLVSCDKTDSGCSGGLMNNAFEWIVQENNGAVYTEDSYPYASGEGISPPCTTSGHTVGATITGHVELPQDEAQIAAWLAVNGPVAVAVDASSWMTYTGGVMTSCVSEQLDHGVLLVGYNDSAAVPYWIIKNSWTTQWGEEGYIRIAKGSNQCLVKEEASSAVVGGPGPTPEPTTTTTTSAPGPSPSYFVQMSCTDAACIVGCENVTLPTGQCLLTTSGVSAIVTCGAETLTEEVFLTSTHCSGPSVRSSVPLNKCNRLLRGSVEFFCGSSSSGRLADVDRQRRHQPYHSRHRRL
In short: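 15 min RT preincubation of 1.5 nM cruzain with compound, then 2 uM Z-FR-AMC added; kinetic AMC fluorescence, 60 s delta. Triton X-100 0.01%, pH 5.5.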
`Cc1ccc(NC(=O)CSc2nnc3[nH]c(=O)cc(C)n23)cc1Cl` was tested, and the max response, negative = inhibition was -1.01% (inactive).
In the case of `O=C(NCc1ccccc1Cl)C1=Cc2cc(Br)ccc2OC1`, the max response, negative = inhibition is reported as -4.23% (inactive).
For `O=S(=O)(c1ccc2nc(NCc3ccccc3Cl)ccc2c1)N1CCCCC1`, the max response, negative = inhibition was -1.7% (inactive).
In the case of `CCCCn1c(=N)c(S(=O)(=O)c2ccccc2)cc2c(=O)n3cccc(C)c3nc21`, the max response, negative = inhibition is reported as 0.669% (inactive).
`CCc1ccc(NC(=O)c2cnc3c(-c4ccccc4)c(C)nn3c2C)cc1` was tested, and the max response, negative = inhibition was -6.46% (inactive).
With `Cc1ccc2nc(/C(C#N)=C/c3ccc(-c4ccc(C(=O)OC(C)C)cc4)o3)[nH]c2c1` the max response, negative = inhibition was -3.11% (inactive).
In the case of `Cc1ccc(-c2cc(C(=O)Oc3ccccc3Cl)no2)cc1C`, the max response, negative = inhibition is reported as -5.97% (inactive).
For `CC(=O)NC1=NN(C(C)=O)C(C)(c2ccc(C)cc2)S1` (stereo unspecified), the max response, negative = inhibition was -0.836% (inactive).
With `COc1ccc(Cn2c(C(=O)O)c(CNCc3cccc(OC)c3)c3ccc(C)cc32)cc1` the max response, negative = inhibition was -10.4% (inactive).
With `CC(C)c1ccc(NC(=O)C2CCN(c3nc(-c4ccc(C(C)C)cc4)no3)CC2)cc1` the max response, negative = inhibition was 0.837% (inactive).
With `COc1ccc(C)cc1-n1nnnc1SCC(=O)c1cc(C)n(Cc2ccco2)c1C` the max response, negative = inhibition was -1.61% (inactive).
In the case of `Oc1c(Cl)cc(Cl)c(Cl)c1Cc1c(O)c(Cl)cc(Cl)c1Cl`, the Potency is reported as 25.1 µM (active) and the max response, negative = inhibition is reported as -22.8% (inactive).
In the case of `c1ccc(Nc2nc(N3CCOCC3)c3ccccc3n2)cc1`, the Potency is reported as 14.1 µM (active).
In the case of `COc1cc(OC)c(NC(=O)c2cnc(N3CCCC3)nc2C)cc1Cl`, the max response, negative = inhibition is reported as -6.84% (inactive).
With `COC(=O)c1ccccc1NC(=O)c1cc(-c2ccccc2O)no1` the max response, negative = inhibition was -8.5% (inactive).
`Cc1cc(C(=O)COC(=O)CNC(=O)c2ccc(F)cc2)c(C)n1Cc1ccco1` was tested, and the Potency was 14.1 µM (active).
`O=C(CS(=O)(=O)c1cccc2nsnc12)N1CCN(c2cccc(Cl)c2)CC1` was tested, and the max response, negative = inhibition was -2.29% (inactive).
`COc1ccc(Cl)cc1NC(=O)COC(=O)C(CC(C)C)N1C(=O)C2CC=CCC2C1=O` (stereo unspecified) was tested, and the Potency was 12.6 µM (active).
`COc1cc(OC)c(NC(=O)c2cc(S(=O)(=O)N3CCCC3)cn2C)cc1Cl` was tested, and the max response, negative = inhibition was -0.944% (inactive).
For `CCCn1c(=N)c(C(=O)NCc2ccccc2)cc2c(=O)n3cccc(C)c3nc21`, the max response, negative = inhibition was -0.842% (inactive).
`CNc1ccc(-c2nc(-c3ccco3)no2)cc1[N+](=O)[O-]` was tested, and the max response, negative = inhibition was -3.84% (inactive).
`COc1ccccc1NC(=O)CCC(=O)N1CC(C)Oc2ccc(C)cc21` (stereo unspecified) was tested, and the max response, negative = inhibition was -2.9% (inactive).
`CCOc1ccc(CNC(=O)c2cc(-c3ccc(Cl)s3)nc3ccccc23)cc1` was tested, and the max response, negative = inhibition was -0.709% (inactive).
For `COc1ccc(NC(=O)CSc2nnc(-c3nnn(-c4ccc(F)cc4)c3C)o2)cc1`, the max response, negative = inhibition was -0.381% (inactive).
For `CCCCCn1c(CCCNC(=O)c2ccccc2OC)nc2ccccc21`, the max response, negative = inhibition was -1.13% (inactive).

Reference: PubChem BioAssay AID1478 (National Center for Advancing Translational Sciences (NCATS), 2009)
Further: nearly all actives have a fitted effect of over 40% in size.
Potency means the concentration at half of the fitted maximal effect.
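Wherever max response, negative = inhibition is given: plate controls were neutral wells for no effect and buffer without enzyme for full effect.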
